From PubChem BioAssay (EPA / NIEHS)
Activity calls are given as the source filed them. Rule for the calls: active = hit-call score of the fitted dose curve at least 0.9, where 1 is the maximum; inactive = score below 0.9.

Key:
Conditions in all cases: mRNA level, 48 h; actives raise or lower the signal
[1] = read-out: Ezrin (EZR), EZR (gene 7430); assay: LTEA_HepaRG_EZR: Life Technologies and Expression Analysis (LTEA) Assay for Ezrin (EZR) using HepaRG (AID 2283491)
Description: It is a marker of Cellular remodeling.Data from the assay component LTEA_HepaRG_EZR was analyzed into 1 endpoint. This assay endpoint, LTEA_HepaRG_EZR, was analyzed with bidirectional fitting relative to DMSO as the negative control and baseline of activity. Using a type of inducible reporter, measures of mRNA induction for gain or loss-of-signal activity can be used to understand regulation of transcription factor activity. To generalize the intended target to other relatable targets, this assay endpoint is annotated to the membrane protein intended target family, where the subfamily is Cellular remodeling.
(§1) A total of 1060 chemcials from the ToxCast library were tested in eight-point concentration-response experiments. Cell culture and cytotoxicity assays were conducted at Thermo Fisher Scientific's Custom Services facility (Madison, WI). A single lot of human HepaRG cells (Thermo Fisher Scientific, Frederick, MD) was used for the cell culture experiments. 96-well format collagen type I coated plates of human HepaRG cells were prepared using established methods. […] Fluidigm's 96.96 Dynamic ArrayTM (Fluidigm, Amsterdam, the Netherlands) technology was used for gene expression analyses by quantitative reverse transcription polymerase chain reaction (qRT-PCR, performed by Quintiles/Expression Analysis, Durham, NC)89. […]

[2] = read-out: Cytochrome P450 3A7 (Homo sapiens) (UniProt P24462); assay: LTEA_HepaRG_CYP3A7: Life Technologies and Expression Analysis (LTEA) Assay for CYP3A7 using HepaRG (AID 2283492)
Summary of the method: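 Human HepaRG liver cells, 48 h post-plating, switched to serum-free induction medium and exposed in duplicate for 48 h. Dosing: 100 uM top, half-log dilutions, 8 points, 0.5% DMSO vehicle. Read-out: CYP3A7 mRNA, gain or loss fitted against DMSO baseline.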

[3] = read-out: CYP3A5 (gene 1577); assay: LTEA_HepaRG_CYP3A5: Life Technologies and Expression Analysis (LTEA) Assay for CYP3A5 using HepaRG (AID 2283493)
Summary of the method: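 qRT-PCR read-out: CYP3A5 transcript in HepaRG lysates, housekeeping-normalized (ACTB/GAPDH/POLR2A), fitted bidirectionally against 0.5% DMSO baseline. Exposure 48 h, eight half-log concentrations up to 100 uM, duplicates.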

[4] = read-out: Fatty Acid-Binding Protein 1 (FABP1), FABP1 (gene 2168); assay: LTEA_HepaRG_FABP1: Life Technologies and Expression Analysis (LTEA) Assay for Fatty Acid-Binding Protein 1 (FABP1) using HepaRG (AID 2283494)
Description: (§2) LTEA_HepaRG is a cell based, multiplexed-readout assay that uses HepaRG, a human liver cell line, with measurements taken at 48 hours after chemical dosing on a 96-well plate.LTEA_HepaRG_FABP1 is one of 102 assay component(s) measured in the LTEA HepaRG cell culture assay. It is a marker of Steatosis.Data from the assay component LTEA_HepaRG_FABP1 was analyzed into 1 endpoint. This assay endpoint, LTEA_HepaRG_FABP1, was analyzed with bidirectional fitting relative to DMSO as the negative control and baseline of activity. Using a type of inducible reporter, measures of mRNA induction for gain or loss-of-signal activity can be used to understand regulation of transcription factor activity. To generalize the intended target to other relatable targets, this assay endpoint is annotated to the transporter intended target family, where the subfamily is fatty acid carrier protein.
as §1, with “WI).” for “WI). A single lot of human HepaRG cells (Thermo Fisher Scientific, Frederick, MD) was used for the cell culture experiments. 96-well format collagen type I coated plates of human HepaRG cells were prepared using established methods.”

[5] = read-out: Cytochrome P450 4A22 (Homo sapiens) (UniProt Q5TCH4); assay: LTEA_HepaRG_CYP4A22: Life Technologies and Expression Analysis (LTEA) Assay for Cytochrome P450 4A22 (CYP4A22) using HepaRG (AID 2283495)
Summary of the method: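 Readout is CYP4A22 transcript induction or loss, quantified by qRT-PCR and normalized to ACTB, GAPDH and POLR2A. Human HepaRG cells receive test chemicals for 48 h at eight half-log concentrations from 100 uM in 0.5% DMSO.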

[6] = read-out: Cytochrome P450 7A1 (Homo sapiens) (UniProt P22680); assay: LTEA_HepaRG_CYP7A1: Life Technologies and Expression Analysis (LTEA) Assay for Cytochrome P450 7A1 (CYP7A1) using HepaRG (AID 2283496)
Summary of the method: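 Using 0.5% DMSO as vehicle and baseline, chemicals were tested in duplicate over an 8-point range from 100 uM on HepaRG cells for 48 h; qRT-PCR signals were normalised to ACTB, GAPDH and POLR2A.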

[7] = read-out: Glutathione S-Transferase (GSTA2), GSTA2 (gene 2939); assay: LTEA_HepaRG_GSTA2: Life Technologies and Expression Analysis (LTEA) Assay for Glutathione S-Transferase (GSTA2) using HepaRG (AID 2283497)
Summary of the method: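 Oxidative-stress marker GSTA2 is quantified by TaqMan qRT-PCR in HepaRG cultures treated 48 h across an eight-point range to 100 uM. Expression is normalized to endogenous controls and compared with 0.5% DMSO vehicle.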

[8] = read-out: Glutamate-cysteine ligase catalytic (GCLC), GCLC (gene 2729); assay: LTEA_HepaRG_GCLC: Life Technologies and Expression Analysis (LTEA) Assay for Glutamate-cysteine ligase catalytic (GCLC) using HepaRG (AID 2283498)
Summary of the method: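 Oxidative-stress marker GCLC is measured as mRNA change in human HepaRG liver cells after 48 h chemical treatment in 0.5% DMSO, eight concentrations from 100 uM. Activity is fitted bidirectionally against vehicle.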

[9] = read-out: growth arrest and DNA damage 45 (GADD45G), GADD45G (gene 10912); assay: LTEA_HepaRG_GADD45G: Life Technologies and Expression Analysis (LTEA) Assay for growth arrest and DNA damage 45 (GADD45G) using HepaRG (AID 2283499)
Description: as §2, with “plate.LTEA_HepaRG_GADD45G” for “plate.LTEA_HepaRG_FABP1”, “Cell proliferation, survival, death.Data” for “Steatosis.Data”, “LTEA_HepaRG_GADD45G” for “LTEA_HepaRG_FABP1”, “LTEA_HepaRG_GADD45G,” for “LTEA_HepaRG_FABP1,”, “mutagenicity response” for “transporter”, “Cell proliferation, survival, death.” for “fatty acid carrier protein.”
A total of 1060 chemcials from the ToxCast library were tested in eight-point concentration-response experiments. […] Fluidigm's 96.96 Dynamic ArrayTM (Fluidigm, Amsterdam, the Netherlands) technology was used for gene expression analyses by quantitative reverse transcription polymerase chain reaction (qRT-PCR, performed by Quintiles/Expression Analysis, Durham, NC)89. […]

[10] = read-out: Glutamate-cysteine ligase regulatory (GCLM), GCLM (gene 2730); assay: LTEA_HepaRG_GCLM: Life Technologies and Expression Analysis (LTEA) Assay for Glutamate-cysteine ligase regulatory (GCLM) using HepaRG (AID 2283500)
Summary of the method: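 HepaRG, 48 h dosing, 100 uM top, half-log x8, 0.5% DMSO vehicle. Readout: GCLM mRNA by TaqMan qRT-PCR, housekeeping-normalized (ACTB/GAPDH/POLR2A). Curves fit bidirectionally vs DMSO baseline.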

Measured: outcome

Cytochrome P450 3A7 (Homo sapiens), sequence (P24462 whole entry, looked up): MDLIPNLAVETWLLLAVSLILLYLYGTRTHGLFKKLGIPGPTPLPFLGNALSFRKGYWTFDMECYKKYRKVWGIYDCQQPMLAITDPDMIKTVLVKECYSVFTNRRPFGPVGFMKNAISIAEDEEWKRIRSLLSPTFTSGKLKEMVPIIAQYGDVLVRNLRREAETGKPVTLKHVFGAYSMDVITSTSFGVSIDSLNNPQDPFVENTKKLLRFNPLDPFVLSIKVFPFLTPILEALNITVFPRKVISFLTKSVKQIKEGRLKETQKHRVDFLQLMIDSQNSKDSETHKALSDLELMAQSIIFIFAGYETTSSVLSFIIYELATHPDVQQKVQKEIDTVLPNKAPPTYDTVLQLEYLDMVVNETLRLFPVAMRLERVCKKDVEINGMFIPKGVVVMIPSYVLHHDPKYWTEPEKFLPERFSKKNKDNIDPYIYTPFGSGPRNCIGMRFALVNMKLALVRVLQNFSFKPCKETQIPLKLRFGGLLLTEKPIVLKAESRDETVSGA

O=C(O)c1ccc([N+](=O)[O-])cc1
inactive: all assays above
